Screening data: PubChem BioAssay, National Center for Advancing Translational Sciences (NCATS)
In the library only some 3.2% were active in any assay of this set; here they are far more common.
TbPYK inhibitor = inhibitors of Trypanosoma brucei pyruvate kinase. TbPYK enzyme, Kinase-Glo Plus ATP luminescence, 45 min. Potency, µM (titrated, usually from 76.8 µM), inactives show at the top dose activity, negative = inhibition, usual class: inhibitors. 410,000 tested, 0.12% active. Q57TT1; further: nearly all actives have a fitted effect of over 50% in size
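Enzyme and substrate buffer are dispensed first and compound is pin-transferred. ADP at 130 uM final then starts the reaction, which runs 45 min at room temperature. Detection reagent is added for 10 min before luminescence is imaged.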
AMA1-RON2 inh = AMA1-RON2 (P. falciparum) interaction inhibition; AlphaScreen AMA1-biotinylated RON2 peptide binding; Potency, µM (top dose mostly 58.2 µM), inactives show top-dose activity change, negative = inhibition, usual class: inhibitors; 360,000 tested, 0.2% active; AID 720542;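 further: 0% = vehicle wells and -100% = peptide control; nearly all actives have a fitted effect of over 45% in size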
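AMA1 (3D7) with his tag at 25 nM final met compounds first, then biotinylated RON2 peptide at 25 nM; detection used donor plus acceptor beads, 10 µg/mL apiece, read by AlphaScreen after 30 min at room temperature.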
RE007 growth inh = less growth of the S. pombe RE007 Vpr strain. Potency, µM (doses to about 92.2 µM), without a hit: at the highest dose activity change, negative = less growth, usual class: inhibitors. AID 651644. 360,000 tested, 0.21% active. S. pombe RE007 Vpr strain, BacTiter-Glo ATP luminescence, 24 h; active means well fitted falling curve with a large enough effect; inconclusive means small, poorly fitted or top-dose-only effect; inactive means no such curve, though single readings can be large or run the other way; further: nearly all actives have a fitted effect of over 50% in size
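Fission yeast strain RE007, carrying one chromosomally integrated HIV-1 vpr copy, was seeded at OD 0.01 in PMG+AL medium with 23 nL pinned compound. After 24 h at 30 °C and 99% humidity, viability was read by BacTiter-Glo luminescence.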
LmPK inhibitor = inhibitors of Leishmania mexicana pyruvate kinase; Q27686; purified LmPK, Kinase-Glo ATP luminescence, 1 h; Potency, µM (top dose mostly 57.5 µM), for inactives: at the top dose activity change, negative = inhibition, usual class: inhibitors; 290,000 tested, 0.37% active; AID 1721
Target sequence (Q27686 whole entry, looked up): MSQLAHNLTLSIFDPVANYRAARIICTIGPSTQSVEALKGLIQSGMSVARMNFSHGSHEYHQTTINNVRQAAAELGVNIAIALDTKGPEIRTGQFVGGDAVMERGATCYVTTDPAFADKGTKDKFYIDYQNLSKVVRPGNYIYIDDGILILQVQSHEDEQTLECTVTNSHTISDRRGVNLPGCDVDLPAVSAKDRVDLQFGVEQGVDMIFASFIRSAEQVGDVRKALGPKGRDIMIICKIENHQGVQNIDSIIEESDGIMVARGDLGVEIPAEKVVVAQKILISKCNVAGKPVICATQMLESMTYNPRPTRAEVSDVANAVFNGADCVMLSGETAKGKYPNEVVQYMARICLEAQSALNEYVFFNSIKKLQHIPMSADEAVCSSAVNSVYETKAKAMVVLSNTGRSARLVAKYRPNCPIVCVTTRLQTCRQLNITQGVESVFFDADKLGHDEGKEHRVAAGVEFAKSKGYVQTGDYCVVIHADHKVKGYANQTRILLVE
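Screened at intermediate enzyme activity to detect both inhibitors and activators: LmPK at 0.1 nM, with a 0.5 nM enzyme column as activation reference. PEP 0.5 mM, ADP 0.1 mM; ATP detected by luminescence after 1 h.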
Sm TGR inh = blocks Schistosoma mansoni thioredoxin glutathione reductase; Q962Y6; purified TGR, DTNB reduction, TNB absorbance 405 nm; Potency, µM (doses to about 114 µM), for the others: top-dose activity change, negative = inhibition, hits mostly inhibitors; 360,000 tested, 3% active; AID 485364; further: nearly all actives have a fitted effect of over 60% in size
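Kinetic colorimetric format: TGR-catalysed, NADPH-driven DTNB reduction monitored via TNB absorbance. Enzyme dispensed at 20 nM; compound exposure 15 min at room temperature before reaction start.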
* marks the source's active call; other numbers are inactive results; [ ] = dose if it differs, or a comment. Unless noted, the call rests on the fitted dose curve; in most records, active means well fitted curve in the direction sought with a large enough effect; inconclusive means small, poorly fitted or top-dose-only effect, or another doubt; inactive means no such curve, though single readings can be large; an effect the other way counts as inactive or inconclusive. Unless noted, on the % scale 0 is the no-effect control and ±100 the full control effect; potency means the concentration at half of the fitted maximal effect.

Screening O=C(O)CCCNc1cc(N2CCN(C(=O)c3ccco3)CC2)c2noc3c2c1C(=O)c1ccccc1-3 returned TbPYK inhibitor -4.2%, AMA1-RON2 inh -27.1%, RE007 growth inh -6.3%, LmPK inhibitor -18.7% and Sm TGR inh 6.31µM*.
`COC(=O)c1scc(-c2ccc(C)cc2)c1S(=O)(=O)N1CCN(c2ccc(OC)cc2)CC1` gave TbPYK inhibitor -9.7% and Sm TGR inh -3.1%.
`Cc1ccc(-c2nc3n(n2)C(c2ccccc2Cl)C=C(c2ccc(Cl)cc2)N3)cc1` (stereo not drawn) gave TbPYK inhibitor 0.4% and Sm TGR inh -7.4%.
Cc1c(O)ccc(C(=O)CN2CCN(c3ccccc3F)CC2)c1O was read as TbPYK inhibitor -1.2%, AMA1-RON2 inh -1.4%, RE007 growth inh -24.8%, LmPK inhibitor -3.2% and Sm TGR inh -29.2%.
For CCCNC(=O)CCCCn1c(=S)[nH]c2c([nH]c3ccc(OC)cc32)c1=O the results were TbPYK inhibitor -13.5%, AMA1-RON2 inh 114.7%, RE007 growth inh 1.3%, LmPK inhibitor -2.5% and Sm TGR inh -1.2%.
CC1(C)CC2CC(C)(CN2S(=O)(=O)c2cccc(C(=O)OCC(N)=O)c2)C1 (stereo not drawn) was read as TbPYK inhibitor -2.4%, AMA1-RON2 inh -10.2%, RE007 growth inh 1.9% and Sm TGR inh 39.8µM*.
Cc1ccc(N2CC(NC(=O)Cc3cccs3)CC2=O)cc1C (stereo not drawn) was read as TbPYK inhibitor 4.7% and Sm TGR inh 0.0%.
For O=C1c2ccccc2-c2onc3c(N4CCN(CCO)CC4)cc(N4CCN(C(=O)c5ccco5)CC4)c1c23 the results were TbPYK inhibitor -13.1%, AMA1-RON2 inh 14.1µM*, RE007 growth inh -14.1%, LmPK inhibitor -11.5% and Sm TGR inh 3.55µM*.
For C/C=C/C=C/C(=O)OC(C)C(=O)Nc1cc([N+](=O)[O-])ccc1OC (stereo not drawn) the results were TbPYK inhibitor 0.1%, AMA1-RON2 inh -8.5%, RE007 growth inh 1.3%, LmPK inhibitor 1.6% and Sm TGR inh 22.4µM*.
Cc1ccc(C(C)C)c(OCCCn2c(=O)oc3ccc(C)cc32)c1 was read as TbPYK inhibitor 0.4% and Sm TGR inh 11.2%.
For CSc1ccccc1C(=O)C1CCCN(C(=O)c2cc(C(C)C)no2)C1 (stereo not drawn) the results were TbPYK inhibitor -2.9%, AMA1-RON2 inh -14.0%, RE007 growth inh -22.0%, LmPK inhibitor 3.6% and Sm TGR inh 22.4µM*.
`Cc1cc(C)c2c(=O)cc(C(=O)NCCc3ccc(S(N)(=O)=O)cc3)oc2c1` gave TbPYK inhibitor 3.8% and Sm TGR inh -1.2%.
For COc1ccc(CNC(=S)Nc2ccccc2Cl)cc1 the results were TbPYK inhibitor -1.3%, AMA1-RON2 inh 0.0%, RE007 growth inh 2.1%, LmPK inhibitor -4.3% and Sm TGR inh 39.8µM*.
`O=C(/C=C/c1ccc(O)c(O)c1)O[C@H](Cc1ccc(O)c(O)c1)C(=O)O` gave LmPK inhibitor 20.7% and Sm TGR inh 3.16µM*.
For Cc1ccc(S(=O)(=O)N(C)/N=C/c2ccc(N(C)C)cc2)cc1 the results were TbPYK inhibitor -1.5%, AMA1-RON2 inh 25.1µM*, RE007 growth inh -3.0%, LmPK inhibitor -5.1% and Sm TGR inh -5.9%.
`COc1ccc(C(=O)NCc2ccc3c(c2)CCN3C(=O)c2cccc(C)c2)cc1OC` gave TbPYK inhibitor 2.8% and Sm TGR inh -4.5%.
COc1cccc(N2CCN(C(=O)c3cccn3-c3nnc(N4CCCC4)s3)CC2)c1 was read as TbPYK inhibitor -3.2%[15.4 µM] and Sm TGR inh -5.8%.
COc1cc(C=C2C(=O)NC(=O)NC2=O)ccc1OCc1ccc([N+](=O)[O-])cc1 was read as TbPYK inhibitor inconclusive, AMA1-RON2 inh 1.6%, RE007 growth inh 18.9%, LmPK inhibitor -8.4% and Sm TGR inh 25.1µM*.
`Cc1nn(CC(=O)NCc2ccc(N(C)C)cc2)c(=O)c2c(C)n(-c3ccc(Cl)cc3)nc12` gave TbPYK inhibitor 5.4% and Sm TGR inh 3.0%.
Screening CCOc1ccc(/C=C2/SC(=O)NC2=S)cc1 returned TbPYK inhibitor 4.2%, AMA1-RON2 inh 0.0%, RE007 growth inh 4.2%, LmPK inhibitor -6.6% and Sm TGR inh 44.7µM*.
For O=[N+]1C2=C(CCCC2)N([O-])C12CCCC2 the results were TbPYK inhibitor 3.6%, AMA1-RON2 inh 44.9%, RE007 growth inh -0.2%, LmPK inhibitor -2.3% and Sm TGR inh -30.7%.
Screening c1ccc(-c2nnnn2-c2ccccc2)cc1 returned TbPYK inhibitor 2.8%, AMA1-RON2 inh 3.0%, RE007 growth inh 0.5%, LmPK inhibitor -1.1% and Sm TGR inh 5.1%.
`O=C(c1ccccc1C(=O)N1CCN(c2ccccc2)CC1)N1CCN(c2ccccc2)CC1` gave TbPYK inhibitor -0.3%, AMA1-RON2 inh -8.4%, RE007 growth inh 6.9%, LmPK inhibitor 3.8% and Sm TGR inh 7.8%.
CCOC(=O)NC(c1ccc(C(C)C)cc1)C(Cl)(Cl)Cl (stereo not drawn) was read as TbPYK inhibitor 2.3%, AMA1-RON2 inh -12.6%, RE007 growth inh -18.1%, LmPK inhibitor 3.9% and Sm TGR inh -15.9%.
For Cc1c(NC(=O)OC(C)C)sc(=S)n1C the results were TbPYK inhibitor 2.2%, AMA1-RON2 inh 0.0%, RE007 growth inh 11.0%, LmPK inhibitor -0.9% and Sm TGR inh 35.5µM*.
Screening CCCCN(C(=O)/C=C/c1ccco1)c1c(N)n(Cc2ccccc2)c(=O)[nH]c1=O returned TbPYK inhibitor -4.4%, AMA1-RON2 inh -14.8%, RE007 growth inh 3.4%, LmPK inhibitor 1.6% and Sm TGR inh inconclusive.
Screening O=C(CC1C(=O)NCCN1Cc1ccc(F)cc1Cl)NC1CCCCCCC1 (stereo not drawn) returned TbPYK inhibitor -14.2%, AMA1-RON2 inh 13.7%, RE007 growth inh -14.8%, LmPK inhibitor 6.8% and Sm TGR inh inconclusive.
Screening C/C(=N\NC(=O)c1n[nH]c2c1CCC2)c1ccco1 returned TbPYK inhibitor inconclusive, AMA1-RON2 inh 4.2%, RE007 growth inh -9.3%, LmPK inhibitor 15.8µM* and Sm TGR inh 8.8%.
Oc1oc(C=Nc2ccc(F)cc2F)c2ccccc12 was read as TbPYK inhibitor -4.7%, AMA1-RON2 inh -1.5%, RE007 growth inh 11.5%, LmPK inhibitor 3.6% and Sm TGR inh 50.1µM*.
COC(=O)c1c(SC)nc2ccccc2c1OCc1ccccc1C was read as TbPYK inhibitor -1.3% and Sm TGR inh 6.6%.
Screening Cc1nc(-c2ccc(Cl)cc2)sc1CCNC(=O)C(=O)Nc1ccc(F)cc1F returned TbPYK inhibitor -21.3% and Sm TGR inh 16.9%.
`Cc1cc(O)c(C(=O)/C=C/c2cccc([N+](=O)[O-])c2)c(=O)o1` gave TbPYK inhibitor -1.0%, AMA1-RON2 inh 3.3%, RE007 growth inh -3.4%, LmPK inhibitor inconclusive and Sm TGR inh 0.0%.
Screening O=C(Nc1ccccc1C(F)(F)F)N1CCC(N2CCCCC2)CC1 returned TbPYK inhibitor 4.4%, AMA1-RON2 inh 0.0%, RE007 growth inh 4.1%, LmPK inhibitor 0.2% and Sm TGR inh -5.2%.
`CCCOc1ccc(Cl)cc1/C=C1/C(=O)ON=C1C` gave TbPYK inhibitor -17.9%, AMA1-RON2 inh -14.4%, RE007 growth inh -2.3%, LmPK inhibitor 0.5% and Sm TGR inh 14.1µM*.
